Assay outcomes as filed in PubChem.
NR2F2 inh: NR2F2 transcriptional activity inhibitors, primary screen, cell-based, luciferase reporter, HEK293T, luminescence; HEK293T NGFI-A luciferase reporter; inhibition, % at 8.6 µM; COUP transcription factor 2 (Homo sapiens), P24468; hit rate 0.7% among 370,000;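 active = inhibition above a per-plate cutoff, mean inhibition of test wells between control levels plus 3 SD, cut at about 38% in these data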;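 note: cells cotransfected with COUP-TFII expression vector driving the NGFI-A reporter; 0% = median of COUP-TF2 test wells and 100% = reporter-only cells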
Target sequence (P24468 whole entry, looked up): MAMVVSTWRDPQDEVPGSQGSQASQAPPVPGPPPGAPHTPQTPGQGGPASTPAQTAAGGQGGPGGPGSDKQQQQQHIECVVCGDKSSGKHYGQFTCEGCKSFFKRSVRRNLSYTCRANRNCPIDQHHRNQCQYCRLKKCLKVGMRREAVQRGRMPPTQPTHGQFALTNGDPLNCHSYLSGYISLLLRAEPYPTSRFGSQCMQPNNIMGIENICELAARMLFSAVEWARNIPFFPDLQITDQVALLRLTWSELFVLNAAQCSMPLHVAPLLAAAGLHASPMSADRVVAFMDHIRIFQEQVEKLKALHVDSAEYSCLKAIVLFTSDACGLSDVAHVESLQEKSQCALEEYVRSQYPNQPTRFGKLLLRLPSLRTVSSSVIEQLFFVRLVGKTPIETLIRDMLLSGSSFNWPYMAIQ
SRC2 inh: inhibition of GAL4-SRC2 driven luciferase reporter, primary screen, SRC2 inhibitor project, cell-based, luminescence | inhibition, % at 9 µM | HEK293 GAL4-SRC2 luciferase reporter | hit rate 0.17% among 370,000 | Nuclear receptor coactivator 2 (Homo sapiens), Q15596;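 active = inhibition above the mean inhibition of all tested compounds plus 3 SD, set per campaign, cut at about 52% in these data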;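 note: 0% = DMSO treated cells and 100% = cells given Gossypol at 36 µM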
NCOA3 inh: SRC3 coactivator transcriptional activity inhibitors, primary screen, cell-based, luminescence; Nuclear receptor coactivator 3 (Homo sapiens), Q9Y6Q9; HEK293 GAL4-SRC3 luciferase reporter; inhibition, % at 3.6 µM; hit rate 0.17% among 360,000;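 active = inhibition above a per-campaign cutoff, the mean of all compounds plus 3 SD, cut at about 60% in these data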;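 note: 0% = DMSO-treated cells and 100% = gossypol-treated cells at 36 µM; higher means less SRC3-driven luciferase light from the GAL4 reporter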
Gli-Sufu antag: Gli-Sufu pathway antagonists, primary screen, luciferase luminescence, Sufu-KO-LIGHT cells, uHTS; inhibition, % at 5 µM; hit rate 0.74% among 340,000; Sufu-KO-LIGHT fibroblasts, Gli luciferase reporter luminescence;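 active = inhibition above about 55%, limit read from the data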;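 note: 0% = DMSO-treated cells and 100% = wells with medium but no cells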
NR5A2 inv ag: LRH-1 (NR5A2) inverse agonists, primary screen, cell-based, luminescence, HEK293T, StAR-luciferase reporter | Nuclear receptor subfamily 5 group A member 2 (Homo sapiens), O00482 | LRH-1 transfected, 24 h | inhibition, % at 3.6 µM | hit rate 0.13% among 360,000;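 active = inhibition above the mean inhibition of all tested compounds plus 3 SD, cut at about 73% in these data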;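 note: 0% = DMSO wells and 100% = reporter-only cells lacking LRH-1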
NCOA1 inh: SRC1 coactivator transcriptional activity inhibitors, primary screen, cell-based, luminescence. AID 588354, 2011. inhibition, % at 3.6 µM. hit rate 0.12% among 360,000. Nuclear receptor coactivator 1 (Homo sapiens), Q15788. HEK293 GAL4-SRC1 luciferase reporter;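 active = inhibition above the campaign mean plus 3 SD, with each screening campaign given its own cutoff, cut at about 60% in these data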;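 note: 0% = DMSO treated cells and 100% = gossypol at 36 µM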
Gli antag conf: Gli-SUFU pathway antagonists, confirmation, single concentration, luciferase luminescence, Sufu-KO-LIGHT cells; shares compounds with Gli-Sufu antag; Gli luciferase reporter; inhibition, % at 5 µM; hit rate 40% among 2,500; AID 602428, 2012;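 active = mean inhibition at 5 µM reaching about 45%, limit read from the data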;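 note: plate controls were DMSO-treated cells for no effect and wells lacking cells for full effect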
SufuKO cytotox: cytotoxicity in Sufu-KO-LIGHT cells, confirmation, cytotoxicity control for Gli-SUFU antagonist project, cell-based, ATP luminescence, single concentration; shares compounds with Gli-Sufu antag; cytotoxicity, % at 5 µM; hit rate 32% among 2,500; AID 651994, 2013;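 active = mean cytotoxicity at 5 µM above about 25%, limit read from the data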;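 note: cells exposed to compound overnight for roughly 16 to 18 hours; plate controls were DMSO wells with cells for no effect and medium without cells for full effect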
Wnt3a cs: Wnt3a reporter signal inhibition, confirmation, counter-screen for Gli-SUFU antagonist project, Wnt-LIGHT cells, luminescence, single concentration; shares compounds with Gli-Sufu antag; Wnt3a-driven luciferase reporter; inhibition, % at 6.25 µM; hit rate 20% among 2,500; AID 651995, 2013;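 active = mean inhibition above about 25%, limit read from the data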
* = called active by the depositor; / = no result shown. Rows were chosen to be rich in hits. Some 1.3% of all compounds tested hit in one or more screens of this group.

SMILES	NR2F2 inh	SRC2 inh	NCOA3 inh	Gli-Sufu antag	NR5A2 inv ag	NCOA1 inh	Gli antag conf	SufuKO cytotox	Wnt3a cs
O=C(CNCc1ccccc1[N+](=O)[O-])N1CCC2(CC1)OCCO2	-30.9	-27.9	/	/	/	/	/	/	/
O=C(C[n+]1cc(-c2ccccc2)n2c1CCCCC2)c1ccc(Cl)cc1	-0.7	-12.6	-0.2	58.0*	-11.4	-11.3	49.1*	17.3	-5.9
Cc1cc2cc(CNC(=O)c3ccc(C)c([N+](=O)[O-])c3)ccc2[nH]1	2.7	-2.9	-6.8	58.0*	5.6	-0.8	28.9	25.9*	-62.1
CCOC(=O)c1ccc(NC(=O)CNC(=O)C2CCCCC2)cc1	0.1	-15.1	17.7	-2.5	19.3	6.7	/	/	/
COc1ccccc1NC(=O)CN(c1ccc(C)cc1)S(=O)(=O)c1c(C)n[nH]c1C	-1.1	2.3	20.6	55.7*	10.9	-9.7	19.7	5.0	-25.1
COc1ccccc1NC(=O)COc1ccc2c(c1)OCO2	-33.3	-15.1	-27.3	59.3*	-94.0	-66.3	14.9	11.3	-64.8
CCN(CC(=O)NCc1cccs1)C(=O)/C=C/c1cc(Br)ccc1OC(F)F	8.0	-0.6	-8.7	53.5	9.9	8.5	35.2	13.2	-7.7
C=CCN(CC=C)S(=O)(=O)c1ccc(NC(=S)NC(=O)Cc2ccc(OC)cc2)cc1	11.4	19.7	-14.4	69.1*	10.7	4.1	15.6	17.1	24.2
CC[C@@]1(c2ccc(C)cc2)C(=O)N(C(=O)OC)N1C(=O)OC	5.4	1.1	/	/	/	/	/	/	/
Cc1cccc(NC(=O)C2CCN(S(=O)(=O)c3ccc4c(c3)NC(=O)CO4)CC2)c1	5.0	-40.9	4.7	1.7	13.5	-9.6	/	/	/
CCCC(C)C(=O)Nc1ccccc1C(=O)OCC (stereo unspecified)	2.5	-19.9	15.9	99.8*	-28.7	-12.3	0.5	19.9	-7.1
O[C@H](COc1cccc(Br)c1)CN1CCC(C(O)(c2ccccc2)c2ccccc2)CC1	-6.2	-13.3	/	/	/	/	/	/	/
C#Cc1cccc(OCC(C)CN2CCC(C(O)(c3ccccc3)c3ccccc3)CC2)c1 (stereo unspecified)	-11.5	12.8	/	/	/	/	/	/	/
Cc1ccc(-c2csc3ncnc(N4CCN(Cc5ccccc5)CC4)c23)cc1	-7.2	18.0	9.8	12.9	-17.1	5.5	/	/	/
CCOC(=O)c1c(C)[nH]c(C(=O)N/N=C/c2ccc(Br)cc2)c1C	-63.9	26.1	-29.4	52.1	18.4	6.4	50.4*	60.7*	-18.1
COc1cccc(C(=O)n2ccc3ccc(-c4ccc5ccn(Cc6ccccc6)c5c4)cc32)c1	-6.5	-19.8	/	/	/	/	/	/	/
C(#Cc1ccccc1)C[N+]1(CC#Cc2ccccc2)CCCCC1	15.9	3.0	19.9	81.4*	17.0	-5.4	78.6*	37.7*	24.3
COC(=O)C1CN(Cc2cn(Cc3ccccc3)nn2)CCS(=O)(=O)N1Cc1ccccc1 (stereo unspecified)	-2.4	-3.3	/	/	/	/	/	/	/
O=C(c1ccco1)N1CCN(c2ccnc3cc(Cl)ccc23)CC1	7.8	-10.2	11.0	53.9	-3.5	5.8	41.9	9.2	-22.4
CS(=O)(=O)c1nc(S(=O)(=O)c2ccc(Cl)cc2)c(NCCN2CCOCC2)s1	-2.5	1.1	-1.4	-2.6	10.0	-2.9	/	/	/
O=C(N=Nc1c(O)[nH]c2ccc(Br)cc12)c1ccccc1-n1cccc1	-36.5	7.3	-3.0	57.1*	27.5	9.3	32.5	34.4*	-59.5
COC(=O)[C@H](C(C)C)N1Cc2nnn(Cc3ccccc3)c2-c2ccccc2S1(=O)=O	19.0	17.2	/	/	/	/	/	/	/
CC(=O)c1c(C)[nH]c(C(=O)OCc2ccccc2)c1C	-25.4	-36.4	-36.0	-51.6	-60.6	-51.9	/	/	/
